We go through five molecules from PubChem BioAssay.

Test [1] is described as follows: kinase inhibitors against Plasmodium liver-stage infection, cell-based, known kinase inhibitor set, luminescence, hepatoma host viability (AID 624392).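 Further: infected cells incubated roughly two days before readout.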 Particulars: Plasmodium liver stage in hepatoma cells, luciferase luminescence, concentration not given here; liver cell % of control: measured here: host liver cell viability; parasite % of control: stronger effect = lower value.

Test [2] can be described thus: stimulators of nuclear beta-catenin in C2C12, primary screen, imaging, WNT3A-conditioned medium, mouse C2C12, NPC library (AID 1117326; in the data active means nuclear beta-catenin stimulation mostly above about 4.2%, no sharp cut-off; inactive means mostly below about 10%). As to conditions: stronger effect = higher value.
A short description of test [3]: stimulators of insulin release from INS-1E, primary screen, cell-based, 5 mM glucose, NPC library (AID 1117329;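 active means compound raises insulin release from rat beta cells at 5 mM glucose, no numeric limit stated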). Particulars: rat INS-1E insulin secretion, at 10 µM, stronger effect = higher value.
Test [4] is described as follows: growth inhibition of GSK3B-pretreated HCT116 cells – cell-based, CellTiter-Glo, 0.2 to 20 µM (AID 1117336;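 active means compounds lowering colon cancer cell viability after pretreatment blocking the GSK3B kinase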). Particulars: HCT116 viability after GSK3B inhibitor, at 20 µM, stronger effect = higher value.
A short description of test [5]: inhibition of endothelial tube formation, primary screen, imaging, VEGF stimulated, CD31 staining, tube area, NPC library (AID 1117340;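 active means compound that reduces growth-factor-driven endothelial tube area in a mixed cell culture, no cutoff stated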). As to conditions: VEGF-stimulated ADSC/ECFC co-culture, at 10 µM, stronger effect = higher value.
The nature of test [6]: glucagon-like peptide 1 release enhancers, primary assay, NCI-H716 cell line, NPC library (AID 1117341;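 active means compound raises GLP1 secretion from the human gut endocrine cells, with no numeric limit stated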). As to conditions: NCI-H716 cells, at 10 µM, stronger effect = higher value.
Test [7] can be described thus: HCT116 colon cancer cell growth inhibition, primary screen, CellTiter-Glo luminescence, NPC library (AID 1117342;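 active means compounds that lower survival of HCT116 colon cancer cells in the luminescence readout, no numeric limit stated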). As to conditions: at 20 µM (top of the series).
The nature of test [8]: CellTiter-Glo luminescent readout of SW480 viability loss, NPC library primary (AID 1117343;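 active means compounds that lower viability of the colon cancer cells in the luminescence readout, with no numeric limit stated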). As to conditions: CellTiter-Glo luminescence; at 20 µM (top of the series). For orientation: In ATP-based viability assays light output follows the ATP content of the culture.
Test [9] is described as follows: decreased DLD-1 cellular survival, CellTiter-Glo luminescent readout, NPC compound collection, primary HTS (AID 1117346;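 active means compounds that lower survival of DLD-1 colon cancer cells in the luminescence readout, no cutoff given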). As to conditions: DLD-1 viability, CellTiter-Glo luminescence; at 20 µM (top of the series).
The target in test [10] is Plasmodium falciparum protein kinase 6 (PK6, PF3D7_1337100) (UniProt Q8IDW1). The test can be described thus: PfPK6 kinase inhibitors, biochemical, TCAMS library (AID 1159586). As to conditions: recombinant PfPK6, Kinase-Glo ATP depletion luminescence. A general note: Kinase-Glo reads ATP consumption through a luciferase reaction.
Test [11] can be described thus: liver-stage malaria parasite growth inhibition, primary screen, cell-based, HepG2, luciferase luminescence, HepG2 viability (AID 624349; in the data active means parasite load remaining mostly below about 12%, no sharp cut-off; inactive means mostly above about 10%;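 further: 100% = mean of DMSO negative control wells on the same plate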). As to conditions: P. berghei liver stage in HepG2, luciferase luminescence, concentration not given here; parasite load remaining: stronger effect = lower value; viability: measured here: HepG2 viability without parasites.
Test [12] concerns Hepatitis C virus NS3 helicase. Put plainly: HCV NS3 helicase inhibitors, primary screen, biochemical, fluorescence polarization, LOPAC1280 library (AID 687035; in the data active means inhibition above about 37%). Particulars: Purified HCV NS3 helicase, Cy5-dT15 ssDNA binding fluorescence polarization; stronger effect = higher value; concentration not given here.
Test [13] can be described thus: Cy5 fluorescence quenching or enhancement artefacts, artefact control for HCV NS3 helicase inhibitor project, biochemical, LOPAC1280 (AID 687037). Particulars: Cy5-DNA-NS3h complex fluorescence interference counterscreen. (A counterscreen serves to expose hits that act by an unwanted route or on another target.)
The target of test [14] is Calcium-dependent protein kinase 1 (Plasmodium falciparum (isolate 3D7)) (UniProt P62344). The test can be described thus: PfCDPK1 kinase inhibitors, biochemical, TCAMS library (AID 1159585; cut-off not given, nearly all actives have IC50 up to about 0.98 µM;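 further: inhibitors leave more ATP so luminescence rises with inhibition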). Particulars: recombinant PfCDPK1, Kinase-Glo ATP depletion luminescence.
Test [15] in a line: Cy5 fluorescence interference with SSB-bound oligo, artefact control for HCV NS3 helicase inhibitor project, biochemical, NIH Clinical Collection, E. coli SSB (AID 743268).
In test [16] the test system is Hepatitis C virus NS3 helicase. Put plainly: HCV NS3 helicase inhibitors, primary screen, biochemical, fluorescence polarization, NIH Clinical Collection (AID 743270). Particulars: NS3 helicase binding to Cy5-dT15 DNA, stronger effect = higher value, concentration not given here.
Test [17] concerns the target Single-stranded DNA-binding protein (Escherichia coli (strain K12)) (UniProt P0AGE0). Put plainly: E. coli SSB displacement from DNA, counter-screen for HCV NS3 helicase inhibitor project, biochemical, fluorescence polarization, NIH Clinical Collection (AID 743271; in the data active means inhibition above about 28%). Particulars: stronger effect = higher value, concentration not given here.
Test [18] in a line: fluorescence interference in NS3h assay format, artefact control for HCV NS3 helicase inhibitor project, biochemical, NIH Clinical Collection (AID 743272).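 Further: HCV NS3 helicase with a Cy5 labelled single stranded DNA probe.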 As to conditions: fluorescence interference counterscreen, stronger effect = lower value.
The subject of test [19] is Neuropilin-2 / VEGF-C interaction (human). The test can be described thus: inhibitors of NRP2–VEGF-C binding, biochemical, microplate binding format, z-score (AID 743281). Particulars: microplate NRP2/VEGF-C binding assay; stronger effect = lower value.

Where “and” joins values, the source holds several entries; their conditions need not be identical. Equal entries are not always repeated. For some assays here: Entries with a potency or affinity are not part of this list. Calls of active or inactive are those of the source. Unless noted, how the calls were made is not given here.

Chain of Plasmodium falciparum protein kinase 6 (PK6, PF3D7_1337100) (Q8IDW1 1-305): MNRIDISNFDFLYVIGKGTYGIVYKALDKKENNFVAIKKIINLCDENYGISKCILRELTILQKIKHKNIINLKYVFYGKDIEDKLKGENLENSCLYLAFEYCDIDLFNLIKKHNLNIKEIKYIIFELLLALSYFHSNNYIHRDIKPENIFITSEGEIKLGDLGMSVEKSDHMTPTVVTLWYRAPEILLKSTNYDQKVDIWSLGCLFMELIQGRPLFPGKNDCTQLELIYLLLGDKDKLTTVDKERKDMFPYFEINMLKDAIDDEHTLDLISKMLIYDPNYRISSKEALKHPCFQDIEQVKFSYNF
Chain of Calcium-dependent protein kinase 1 (Plasmodium falciparum (isolate 3D7)) (P62344 whole entry, looked up): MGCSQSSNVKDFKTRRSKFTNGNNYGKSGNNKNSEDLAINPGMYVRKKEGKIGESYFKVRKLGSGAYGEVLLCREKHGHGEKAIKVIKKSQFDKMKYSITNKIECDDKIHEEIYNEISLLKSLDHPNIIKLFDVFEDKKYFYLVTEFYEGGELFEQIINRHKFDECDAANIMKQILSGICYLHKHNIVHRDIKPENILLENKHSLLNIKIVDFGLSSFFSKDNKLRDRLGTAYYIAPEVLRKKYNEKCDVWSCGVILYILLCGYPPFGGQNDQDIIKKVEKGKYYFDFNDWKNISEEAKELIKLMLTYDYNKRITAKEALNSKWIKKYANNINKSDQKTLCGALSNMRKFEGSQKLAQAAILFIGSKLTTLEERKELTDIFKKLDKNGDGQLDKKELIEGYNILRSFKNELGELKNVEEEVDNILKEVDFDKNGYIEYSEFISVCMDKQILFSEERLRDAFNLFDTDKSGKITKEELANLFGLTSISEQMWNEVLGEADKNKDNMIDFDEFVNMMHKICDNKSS

For the molecule `COc1cc2c(Nc3ccc(Br)cc3F)ncnc2cc1OCC1CCN(C)CC1`, the liver cell % of control in [1] was 42.4% and 45.4% and 52%. For the same molecule, in test [1], the parasite % of control was 0.285% (inactive) and 8.38% (inactive) and 117% (inactive). The nuclear beta-catenin stimulation in [2] (at 10 µM) is -0.3% (inactive); in [2] (stimulation, at 2 µM), -0.9%. In [3], the insulin secretion stimulation is 2.4% (inactive). Also, in [4], the viability decrease was -7.7% (inactive). In test [5], the tube area decrease was -0.5% (inactive). Moreover, the GLP1 secretion stimulation in [6] was 1.5% (inactive). Moreover, in test [7], the inhibition of viability is -16% (inactive). Also, the viability decrease (inhibition) in test [8] was -11.4% (inactive); in test [9] it was -10.1% (inactive). Moreover, the result in test [10] was inactive.

Usually viability stands for a read-out of living cells in per cent, often relative to untreated cells. One may read the inhibition as the relative decrease from the control value, in per cent. With `COc1cc2c(cc1OC)-c1cc(=Nc3c(C)cc(C)cc3C)n(C)c(=O)n1CC2`, the parasite load remaining in [11] was 22.9% (inactive). For the same molecule, the viability in test [11] turned out to be 56.5%. Also, the inhibition in [12] is 1% (inactive). Besides, the fluorescence ratio (interference) in test [13] is 0.9 (inactive). Besides, the nuclear beta-catenin stimulation in [2] (at 10 µM) is 1.1% (inactive); in test [2] (stimulation, at 2 µM), -0.6%. Also, the insulin secretion stimulation in [3] was 1.3% (inactive). In test [4], the viability decrease was 91.5% (active). Further, the tube area decrease in test [5] was -11.8% (inactive). Further, the GLP1 secretion stimulation in [6] is 12.7% (inactive). The inhibition of viability in [7] was 71.2% (active). For the same molecule, the viability decrease (inhibition) in test [8] is 120% (active); in test [9] it was 66.5% (active). Further, the outcome in test [14] and in test [10] was inactive.

As for `O=C1N(c2ccccc2)c2ccccc2C1(Cc1ccncc1)Cc1ccncc1`, the parasite load remaining in test [11] was 77.9% (inactive). Besides, the viability in test [11] was 65.3%. The inhibition is -7% (inactive) in [12], -11.6% (inactive) in test [16] and -1.18% (inactive) in [17]. In [13], the fluorescence ratio (interference) was 0.9 (inactive). The fluorescence ratio in [15] is 0.98 (inactive); in [18], 0.93 (inactive). For the same molecule, the z-score in test [19] is -0.0491 (inactive). Besides, the nuclear beta-catenin stimulation was 0.2% (inactive) in test [2] (at 10 µM) and 3.8% in test [2] (stimulation, at 2 µM). For the same molecule, in test [3], the insulin secretion stimulation is 1.2% (inactive). Moreover, in test [4], the viability decrease was -9.5% (inactive). Moreover, the tube area decrease in [5] was 17.6% (inactive). In test [6], the GLP1 secretion stimulation is 2.6% (inactive). Besides, the inhibition of viability in test [7] is -4.7% (inactive). Moreover, the results for the viability decrease (inhibition) in test [8] and in test [9] were 23.8% (inactive) and -3.9% (inactive), respectively.

As to `OCc1cc(C(O)CNCCCCCCOCCCCc2ccccc2)ccc1O` (stereo not drawn), in test [11], the parasite load remaining is 94.7% (inactive) and 45.6% (inactive) and 21.7% (inactive). In addition, in [11], the viability was 96% and 67.2% and 65.5%. Also, the inhibition in test [12] is 2% (inactive); in test [16], -1.97% (inactive); in [17] it was -2.76% (inactive). For the same molecule, the fluorescence ratio (interference) in test [13] is 1 (inactive). Besides, the fluorescence ratio in [15] was 0.98 (inactive); in test [18], 1.01 (inactive). In [19], the z-score was -0.654 (inactive). Also, the nuclear beta-catenin stimulation in test [2] (at 10 µM) was 2.7% (inactive); in [2] (stimulation, at 2 µM), 0.3%. For the same molecule, in test [3], the insulin secretion stimulation is 0.4% (inactive). Further, in test [4], the viability decrease was -73.1% (inactive). In addition, the tube area decrease in [5] is 27.2% (inactive). For the same molecule, the GLP1 secretion stimulation in test [6] is -0.4% (inactive). In addition, in test [7], the inhibition of viability is 44.6% (inactive). Further, the viability decrease (inhibition) in test [8] is 46.4% (inactive); in test [9], 37.8% (inactive).

As for `CN(Cc1cnc2nc(N)nc(N)c2n1)c1ccc(C(=O)N[C@@H](CCC(=O)O)C(=O)O)cc1`, the parasite load remaining in test [11] was 8.84% (inactive) and 39.4% (inactive) and 21.9% (inactive). Besides, the viability in test [11] is 38.7% and 143% and 94.1%. Besides, the inhibition in test [12] is -1% (inactive); in [16] it was 1.19% (inactive); in test [17] it was 26.9% (inactive). Moreover, the fluorescence ratio (interference) in test [13] was 1 (inactive). For the same molecule, the fluorescence ratio in test [15] and in test [18] was 0.92 (inactive) each time. Also, in [19], the z-score was -1.5 (inactive). The nuclear beta-catenin stimulation in test [2] (at 10 µM) was 74% (active); in test [2] (stimulation, at 2 µM), 41%. In addition, the insulin secretion stimulation in [3] is -1.8% (inactive). Also, the viability decrease in test [4] was 87.8% (active). In test [5], the tube area decrease is 57.2% (active). Moreover, the GLP1 secretion stimulation in test [6] is 1.1% (inactive). Moreover, the inhibition of viability in test [7] was 74.5% (active). Further, the viability decrease (inhibition) in test [8] is 78.8% (active); in test [9], 65.9% (active). The result in test [14] and in [10] was inactive.
